Assay [1] is described as follows: ATG_GLI_CIS: Attagene CIS-FACTORIAL HepG2 Assay for human Zinc Finger Protein GLI1 (AID 2282945). Particulars: HepG2, Attagene cis-factorial reporter mRNA, GLI element; actives raise or lower the signal. The method in brief: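 Transiently transfected HepG2 cells report endogenous transcription factor activity via cis-element-driven reporter units. After 24 h compound exposure, reporter mRNA was measured by RT-PCR with capillary electrophoresis; bidirectional fitting against DMSO baseline.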

The target of assay [2] is Bile acid receptor (Homo sapiens) (UniProt Q96RI1). The assay can be described thus: ATG_IR1_CIS: Attagene CIS-FACTORIAL HepG2 Assay for human Nuclear Receptor Subfamily 1 Group H Member 4 (NR1H4), IR1 submotif (AID 2282946). Particulars: IR1 reporter transcription, actives raise or lower the signal. The procedure, abridged:
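Fluorescence of capillary-separated, HpaI-digested RT-PCR reporter products gave IR1-element mRNA induction in HepG2 cells 24 h after dosing. Endogenous transcription factors drove the cis-regulated reporters; activity was fitted bidirectionally against DMSO.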

A short description of assay [3]: ATG_GRE_CIS: Attagene CIS-FACTORIAL HepG2 Assay for human Glucocorticoid Response Elements (GRE) (AID 2282947). As to conditions: HepG2 GRE cis-reporter, Attagene multiplex mRNA; actives raise or lower the signal. The method in brief:
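Read-out: fluorescent reporter-transcript fragments separated by capillary electrophoresis after RT-PCR. Transiently transfected HepG2 cells carrying cis-element-driven reporter units were dosed for 24 h; gain or loss of signal fitted against DMSO control.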

Assay [4] in a line: ATG_ISRE_CIS: Attagene CIS-FACTORIAL HepG2 Assay for human Interferon Regulatory Factor 1 (IRF1) binding to an Interferon-Stimulated Response Element (ISRE) (AID 2282948). Particulars: HepG2 ISRE cis-reporter (Attagene), mRNA transcription readout; actives raise or lower the signal. The procedure, abridged: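 Multiplexed mRNA reporter readout in human liver HepG2 cells: cis-element-driven reporters transfected, compound added for 24 h, transcripts amplified, fluorescently labelled and sized by capillary electrophoresis; curve fitting bidirectional against DMSO.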

Assay [5] can be described thus: ATG_M_32_CIS: Attagene CIS-FACTORIAL HepG2 Assay for M32 Transcription Factor (Internal Marker) (AID 2282949).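 Further: background control marker of the multiplexed CIS panel rather than a real target.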 As to conditions: HepG2 Attagene cis-factorial M32 reporter, mRNA; actives raise or lower the signal. The method in brief: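 Using DMSO as baseline, bidirectional curve fits were applied to reporter mRNA signals. These came from transiently transfected HepG2 cells exposed for 24 h, with RNA analysed by RT-PCR, FAM primer extension, HpaI digestion and CE.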

Assay [6] is described as follows: ATG_M_06_CIS: Attagene CIS-FACTORIAL HepG2 Assay for M06 Transcription Factor (Internal Marker) (AID 2282950). As to conditions: HepG2 Attagene CIS-FACTORIAL M06 internal marker reporter; actives raise or lower the signal. The method in brief: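 Terse: HepG2, transient MRTU transfection (FuGene 6), 24 h dosing; total RNA, oligo(dT) RT, PCR, FAM label, HpaI cut, capillary electrophoresis; bidirectional fit vs DMSO baseline; background-control endpoint.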

Assay [7] deals with Hypoxia-inducible factor 1-alpha (Homo sapiens) (UniProt Q16665). Kind of assay: ATG_HIF1a_CIS: Attagene CIS-FACTORIAL HepG2 Assay for human Hypoxia Inducible Factor 1 (HIF1A) (AID 2282951). Particulars: HepG2 Attagene cis-factorial HIF1a reporter transcription; actives raise or lower the signal. The method in brief: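 After 24 h chemical exposure of reporter-transfected HepG2 cells, reporter cDNA was PCR-amplified, labelled by 6-FAM primer extension (2 min 95 C, 20 s 68 C, 10 min 72 C), HpaI-cut (2 h, 37 C) and analysed by CE.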
Sequence of Hypoxia-inducible factor 1-alpha (Homo sapiens) (Q16665 whole entry, looked up): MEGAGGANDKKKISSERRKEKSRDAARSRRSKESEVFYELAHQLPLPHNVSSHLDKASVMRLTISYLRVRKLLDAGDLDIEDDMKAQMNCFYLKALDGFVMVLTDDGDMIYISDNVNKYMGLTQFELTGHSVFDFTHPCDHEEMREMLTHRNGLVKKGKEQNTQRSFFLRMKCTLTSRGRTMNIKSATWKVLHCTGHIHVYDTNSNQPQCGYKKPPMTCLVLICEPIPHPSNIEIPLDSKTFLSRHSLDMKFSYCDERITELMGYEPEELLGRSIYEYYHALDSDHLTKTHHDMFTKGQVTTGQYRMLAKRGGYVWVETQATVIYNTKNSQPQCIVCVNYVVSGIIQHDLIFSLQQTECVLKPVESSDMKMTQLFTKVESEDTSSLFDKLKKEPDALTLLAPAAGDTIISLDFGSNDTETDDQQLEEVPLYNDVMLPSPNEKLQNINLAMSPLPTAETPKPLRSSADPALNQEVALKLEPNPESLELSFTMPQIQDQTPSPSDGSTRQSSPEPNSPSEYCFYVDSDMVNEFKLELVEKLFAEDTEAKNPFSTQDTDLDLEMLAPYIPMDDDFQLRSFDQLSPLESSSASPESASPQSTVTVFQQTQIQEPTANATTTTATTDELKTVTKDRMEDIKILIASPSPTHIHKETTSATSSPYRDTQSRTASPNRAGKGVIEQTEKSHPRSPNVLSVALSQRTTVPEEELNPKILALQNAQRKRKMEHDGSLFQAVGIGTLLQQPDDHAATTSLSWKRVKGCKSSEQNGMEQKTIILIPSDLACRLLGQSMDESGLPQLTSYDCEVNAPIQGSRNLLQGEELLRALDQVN

The target in assay [8] is Hepatocyte nuclear factor 6 (Homo sapiens) (UniProt Q9UBC0). The assay can be described thus: ATG_HNF6_CIS: Attagene CIS-FACTORIAL HepG2 Assay for human Hepatocyte Nuclear Factor 6 (HNF6) (AID 2282952). As to conditions: HepG2 Attagene cis-factorial HNF6 reporter transcription; actives raise or lower the signal. The method in brief: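 Endogenous transcription factor activity in human HepG2 liver cells was captured through cis-regulated reporter constructs. After 24 h treatment, reporter mRNA was measured by RT-PCR with capillary electrophoresis, and activity was fitted in both directions relative to DMSO.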
Sequence of Hepatocyte nuclear factor 6 (Homo sapiens) (Q9UBC0 whole entry, looked up): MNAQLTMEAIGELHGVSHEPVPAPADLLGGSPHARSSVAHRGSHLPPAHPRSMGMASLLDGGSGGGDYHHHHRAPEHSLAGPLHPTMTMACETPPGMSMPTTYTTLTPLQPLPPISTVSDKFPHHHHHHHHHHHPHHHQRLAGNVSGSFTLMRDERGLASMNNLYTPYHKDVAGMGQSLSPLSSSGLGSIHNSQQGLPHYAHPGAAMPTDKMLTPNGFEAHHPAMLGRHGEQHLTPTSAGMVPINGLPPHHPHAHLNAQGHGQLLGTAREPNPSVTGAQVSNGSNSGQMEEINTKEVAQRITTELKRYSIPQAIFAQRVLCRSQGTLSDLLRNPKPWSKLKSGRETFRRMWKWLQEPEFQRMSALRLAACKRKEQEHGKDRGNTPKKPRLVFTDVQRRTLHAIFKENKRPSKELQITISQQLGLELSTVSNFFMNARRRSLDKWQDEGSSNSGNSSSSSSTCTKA

For assay [9], the target named is Heat shock factor protein 1 (Homo sapiens) (UniProt Q00613). The assay can be described thus: ATG_HSE_CIS: Attagene CIS-FACTORIAL HepG2 Assay for human Heat Shock Transcription Factor 1 (HSE) (AID 2282953). As to conditions: HepG2 HSE cis-reporter, Attagene RNA transcription; actives raise or lower the signal. The procedure, abridged:
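Read-out: fluorescence of reporter-specific RT-PCR fragments separated by capillary electrophoresis. HepG2 carrying transfected cis-element reporter units; 24 h dosing; activity fitted in both directions relative to DMSO baseline.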

Assay [10] is described as follows: ATG_MRE_CIS: Attagene CIS-FACTORIAL HepG2 Assay for human Metal Responsive Element (MRE) (AID 2282954). Particulars: HepG2 MRE cis-reporter transcription, Attagene multiplex; actives raise or lower the signal. The procedure, abridged: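 RT-PCR/capillary electrophoresis readout of reporter mRNA, 24 h post-dosing, in HepG2 cells transfected with multiplexed cis-regulated reporter constructs. Gain or loss of signal fitted bidirectionally against DMSO baseline.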

Assay [11] in a line: ATG_PBREM_CIS: Attagene CIS-FACTORIAL HepG2 Assay for human Phenobarbital-responsive Enhancer Module (PBREM) (AID 2282955). As to conditions: HepG2 PBREM cis-reporter, Attagene multiplexed transcription; actives raise or lower the signal. The procedure, abridged:
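Measures endogenous factor action on a phenobarbital-responsive enhancer module. HepG2 transiently carrying cis reporters, 24 h treatment, mRNA read-out by RT-PCR plus capillary electrophoresis.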

Assay [12] deals with Paired box protein Pax-6 (Homo sapiens) (UniProt P26367). The assay can be described thus: ATG_Pax6_CIS: Attagene CIS-FACTORIAL HepG2 Assay for human Paired Box 6 (PAX6) (AID 2282956). Particulars: HepG2 CIS-FACTORIAL PAX6 reporter transcription, RNA readout; actives raise or lower the signal. The procedure, abridged:
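Fluorescent RT-PCR products separated by capillary electrophoresis report PAX6-linked promoter mRNA in HepG2 cells 24 h post-dose. Curves fitted bidirectionally, DMSO as negative control.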

Assay [13] can be described thus: ATG_PPRE_CIS: Attagene CIS-FACTORIAL HepG2 Assay for human Peroxisome Proliferator-activated Response Element (PPRE) (AID 2282958). As to conditions: HepG2 PPRE cis-element reporter, Attagene transcription factor profiling; actives raise or lower the signal. The procedure, abridged:
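PPRE activity in HepG2: transient cis-reporter transfection, 24 h compound incubation, reporter mRNA by RT-PCR and CE fluorescence; gain/loss fitted against DMSO.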

Assay [14] can be described thus: ATG_RORE_CIS: Attagene CIS-FACTORIAL HepG2 Assay for human RAR-related Orphan Receptor Element (RORE) (AID 2282959). Particulars: HepG2 Attagene cis-factorial RORE reporter, mRNA; actives raise or lower the signal. The method in brief:
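A 24-hour exposure of transfected HepG2 hepatoma cells precedes RNA isolation and reporter RT-PCR. Labeled products are digested with HpaI and resolved by capillary electrophoresis, with gain or loss of signal scored relative to DMSO.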

The nature of assay [15]: ATG_Sox_CIS: Attagene CIS-FACTORIAL HepG2 Assay for human SRY-box transcription factor (SOX) (AID 2282960). As to conditions: HepG2 Attagene cis-factorial SOX reporter, mRNA; actives raise or lower the signal. The method in brief: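 HepG2, cis reporter units, 24 h exposure. Reporter mRNA: RT-PCR → FAM labelling → HpaI → CE fluorescence. Bidirectional fit vs DMSO.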
Assay [16] concerns the target Transcription factor Sp1 (Homo sapiens) (UniProt P08047). Kind of assay: ATG_Sp1_CIS: Attagene CIS-FACTORIAL HepG2 Assay for human Specificity Protein 1 (Sp1) (AID 2282961). As to conditions: HepG2 Sp1 cis-reporter transcription, actives raise or lower the signal. The procedure, abridged:
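Liver-derived HepG2 cells, cis-element reporter library, 24 h treatment; RNA isolated, cDNA amplified with reporter-specific primers, FAM-labeled fragments sized on capillary analyzer. DMSO baseline, bidirectional curve fit.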

A short description of assay [17]: ATG_SREBP_CIS: Attagene CIS-FACTORIAL HepG2 Assay for human Sterol Regulatory Element Binding (SREBP) (AID 2282962). As to conditions: HepG2 Attagene cis-factorial SREBP reporter, mRNA; actives raise or lower the signal. The procedure, abridged:
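Endogenous factor activity is measured in HepG2 through multiplexed reporter units under cis-element control. Following a 24 h incubation, reporter transcripts are reverse-transcribed, PCR-amplified and sized by capillary electrophoresis; activity is fitted in both directions relative to DMSO.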

The target in assay [18] is Signal transducer and activator of transcription 3 (Homo sapiens) (UniProt P40763). The assay can be described thus: ATG_STAT3_CIS: Attagene CIS-FACTORIAL HepG2 Assay for human Signal Transducer and Activator of Transcription 3 (STAT3) (AID 2282963). Particulars: HepG2, Attagene cis-factorial STAT3 reporter transcription; actives raise or lower the signal. The procedure, abridged: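 Readout: fluorescent reporter mRNA fragments resolved by capillary electrophoresis. Setup: HepG2 transfected with MRTUs reporting endogenous transcription-factor activity, dosed 24 h. Gain or loss of signal fitted bidirectionally against DMSO control.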
Sequence of Signal transducer and activator of transcription 3 (Homo sapiens) (P40763 whole entry, looked up, the tested form may be a part): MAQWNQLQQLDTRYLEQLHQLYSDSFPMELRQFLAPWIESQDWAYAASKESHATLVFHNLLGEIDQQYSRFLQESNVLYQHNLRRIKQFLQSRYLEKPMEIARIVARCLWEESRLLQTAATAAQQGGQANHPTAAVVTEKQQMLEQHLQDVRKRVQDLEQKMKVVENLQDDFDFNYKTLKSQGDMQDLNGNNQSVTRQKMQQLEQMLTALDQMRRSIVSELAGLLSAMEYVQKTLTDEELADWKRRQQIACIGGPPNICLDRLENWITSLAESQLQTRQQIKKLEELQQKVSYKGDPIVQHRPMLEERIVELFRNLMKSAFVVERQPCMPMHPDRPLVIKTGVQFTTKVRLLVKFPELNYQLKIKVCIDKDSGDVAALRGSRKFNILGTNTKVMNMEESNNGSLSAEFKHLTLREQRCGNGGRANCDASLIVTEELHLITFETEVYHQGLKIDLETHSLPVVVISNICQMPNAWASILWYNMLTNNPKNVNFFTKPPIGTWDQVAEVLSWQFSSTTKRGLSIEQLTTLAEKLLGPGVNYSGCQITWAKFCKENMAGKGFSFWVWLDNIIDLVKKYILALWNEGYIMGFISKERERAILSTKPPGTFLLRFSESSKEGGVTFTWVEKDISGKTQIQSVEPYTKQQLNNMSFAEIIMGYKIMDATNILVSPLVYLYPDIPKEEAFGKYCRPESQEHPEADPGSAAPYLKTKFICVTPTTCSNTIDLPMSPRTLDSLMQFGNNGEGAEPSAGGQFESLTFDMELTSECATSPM

The nature of assay [19]: ATG_TA_CIS: Attagene CIS-FACTORIAL HepG2 Assay for human TA Basal Promoter (AID 2282964). As to conditions: HepG2 Attagene CIS-factorial TA basal promoter reporter; actives raise or lower the signal. The procedure, abridged:
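Transfected HepG2, 24 h compound exposure; RNA → RT-PCR → FAM primer extension → HpaI cut → CE fluorescence. Gain/loss-of-signal fitted against DMSO negative control. Background-control readout.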

Assay [20] is described as follows: ATG_PXRE_CIS: Attagene CIS-FACTORIAL HepG2 Assay for human Pregnane X Receptor Element (PXRE) (AID 2282957). Particulars: HepG2 Attagene CIS-FACTORIAL PXRE reporter, mRNA; actives raise or lower the signal. The method in brief:
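Endogenous transcription factor activity in HepG2 was gauged through induction of reporter mRNA driven by a cis-regulating promoter element, sampled 24 h post-treatment. Activity was fitted in both directions against DMSO negative control.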

Outcome and AC50 data for 4 molecules are collected here from PubChem BioAssay (EPA / NIEHS).

What is called AC50 is the concentration at which the activity in the assay is half-maximal.

Molecules are shown by their SMILES. The source made the active and inactive calls. How the source made its calls: active means hit-call score of the fitted dose curve at least 0.9, where 1 is the maximum; inactive means score below 0.9.

Sequence of Paired box protein Pax-6 (Homo sapiens) (P26367 whole entry, looked up): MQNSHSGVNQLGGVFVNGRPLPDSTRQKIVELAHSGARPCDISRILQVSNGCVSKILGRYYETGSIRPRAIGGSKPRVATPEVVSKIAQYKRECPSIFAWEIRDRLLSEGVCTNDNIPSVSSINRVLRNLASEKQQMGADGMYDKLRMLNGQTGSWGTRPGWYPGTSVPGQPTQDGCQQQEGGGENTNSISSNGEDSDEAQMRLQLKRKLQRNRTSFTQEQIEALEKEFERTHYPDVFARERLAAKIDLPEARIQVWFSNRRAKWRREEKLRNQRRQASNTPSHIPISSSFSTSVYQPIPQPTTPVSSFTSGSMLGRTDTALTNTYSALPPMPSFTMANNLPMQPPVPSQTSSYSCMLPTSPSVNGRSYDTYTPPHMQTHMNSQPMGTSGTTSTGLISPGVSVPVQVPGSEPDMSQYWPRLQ
Sequence of Heat shock factor protein 1 (Homo sapiens) (Q00613 whole entry, looked up, the tested form may be a part): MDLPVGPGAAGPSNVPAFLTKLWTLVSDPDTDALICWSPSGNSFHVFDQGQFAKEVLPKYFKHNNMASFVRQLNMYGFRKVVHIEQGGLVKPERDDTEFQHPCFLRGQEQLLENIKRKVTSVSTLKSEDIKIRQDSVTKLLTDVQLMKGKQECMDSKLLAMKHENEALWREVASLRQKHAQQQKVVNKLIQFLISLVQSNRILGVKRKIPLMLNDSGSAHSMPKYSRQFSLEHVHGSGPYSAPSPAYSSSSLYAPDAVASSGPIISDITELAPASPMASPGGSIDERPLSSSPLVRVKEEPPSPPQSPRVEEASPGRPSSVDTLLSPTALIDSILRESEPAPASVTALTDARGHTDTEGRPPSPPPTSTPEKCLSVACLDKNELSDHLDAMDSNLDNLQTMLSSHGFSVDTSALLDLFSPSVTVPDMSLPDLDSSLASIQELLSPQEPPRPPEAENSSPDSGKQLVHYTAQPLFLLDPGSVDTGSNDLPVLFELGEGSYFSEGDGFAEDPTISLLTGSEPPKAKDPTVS
Sequence of Transcription factor Sp1 (Homo sapiens) (P08047 whole entry, looked up, the tested form may be a part): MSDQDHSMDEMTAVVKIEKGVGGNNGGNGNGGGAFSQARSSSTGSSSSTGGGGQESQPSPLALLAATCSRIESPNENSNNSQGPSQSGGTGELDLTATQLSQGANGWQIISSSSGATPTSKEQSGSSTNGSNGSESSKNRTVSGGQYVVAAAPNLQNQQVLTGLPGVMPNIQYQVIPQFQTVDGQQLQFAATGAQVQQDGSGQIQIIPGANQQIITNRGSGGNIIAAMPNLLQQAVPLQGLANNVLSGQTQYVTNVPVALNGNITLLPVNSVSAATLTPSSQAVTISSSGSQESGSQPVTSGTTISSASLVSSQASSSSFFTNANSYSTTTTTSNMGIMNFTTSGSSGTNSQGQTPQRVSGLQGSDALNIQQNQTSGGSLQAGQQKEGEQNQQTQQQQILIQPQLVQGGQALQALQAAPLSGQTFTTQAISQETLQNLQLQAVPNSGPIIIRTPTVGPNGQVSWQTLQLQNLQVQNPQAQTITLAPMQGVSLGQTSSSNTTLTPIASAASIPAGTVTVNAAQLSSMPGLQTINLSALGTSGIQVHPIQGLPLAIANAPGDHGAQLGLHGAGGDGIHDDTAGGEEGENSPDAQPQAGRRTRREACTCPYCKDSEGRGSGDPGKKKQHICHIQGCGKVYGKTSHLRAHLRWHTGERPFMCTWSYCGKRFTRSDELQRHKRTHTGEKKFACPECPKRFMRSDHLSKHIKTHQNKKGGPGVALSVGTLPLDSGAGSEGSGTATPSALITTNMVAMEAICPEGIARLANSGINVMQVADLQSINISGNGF
Sequence of Bile acid receptor (Homo sapiens) (Q96RI1 whole entry, looked up): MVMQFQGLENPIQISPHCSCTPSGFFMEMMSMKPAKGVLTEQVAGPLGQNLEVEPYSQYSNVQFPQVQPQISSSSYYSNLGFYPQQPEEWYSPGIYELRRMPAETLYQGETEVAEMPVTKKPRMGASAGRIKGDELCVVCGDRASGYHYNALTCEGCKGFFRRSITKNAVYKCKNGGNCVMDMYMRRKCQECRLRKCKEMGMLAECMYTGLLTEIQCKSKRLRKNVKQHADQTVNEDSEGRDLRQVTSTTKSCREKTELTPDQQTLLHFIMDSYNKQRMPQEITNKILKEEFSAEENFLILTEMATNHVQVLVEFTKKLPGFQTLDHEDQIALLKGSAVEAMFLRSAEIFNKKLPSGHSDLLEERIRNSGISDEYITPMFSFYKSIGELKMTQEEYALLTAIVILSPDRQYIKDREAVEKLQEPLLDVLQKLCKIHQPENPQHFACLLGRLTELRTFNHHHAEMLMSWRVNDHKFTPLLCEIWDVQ

In the case of `O=C(Cl)C(F)(F)C(F)(F)C(F)(F)C(F)(F)C(F)(F)C(F)(F)C(F)(F)C(F)(F)F`, the molecule was called inactive in assay [1], in [2], in assay [3], in [5], in assay [6] and in assay [7]. Besides, the molecule was classed as inactive in assay [8], in assay [11], in assay [15], in assay [16], in [17] and in assay [18]. Further, the call in [19] was inactive. Further, the AC50 was 33.4 µM (active) in assay [4]; 49.6 µM (active) in [9]; 48 µM (active) in assay [10]; 54.1 µM (active) in [12]; 33.4 µM (active) in assay [13]; 44.5 µM (active) in [14].

As to `OCC(F)(F)C(F)(F)C(F)(F)C(F)(F)C(F)(F)C(F)F`, the molecule was classed as inactive in assay [1], in assay [3], in [4], in assay [5], in assay [6] and in assay [7]. The outcome in assay [8], in assay [9], in [10], in assay [11], in [12] and in assay [20] was inactive. Also, the molecule was called inactive in [13], in [14], in assay [15], in assay [16], in assay [17] and in assay [18]. In addition, in assay [19], the result was inactive.

Regarding `O=C(OCCOCCOCCOC(=O)c1ccccc1)c1ccccc1`, the outcome in assay [1], in assay [3], in assay [4], in [5], in assay [6] and in assay [7] was inactive. Moreover, the molecule was classed as inactive in assay [8], in assay [9], in assay [10], in assay [11], in assay [12] and in assay [20]. Further, the molecule was classed as inactive in assay [13], in [14], in assay [15], in [16], in [17] and in assay [18]. For the same molecule, the molecule was called inactive in assay [19].

As to `OCC(F)(F)C(F)(F)C(F)(F)C(F)(F)C(F)(F)C(F)(F)F`, the molecule was classed as inactive in [1], in assay [3], in assay [4], in assay [5], in [6] and in [7]. Further, the molecule was classed as inactive in [8], in assay [9], in assay [10], in assay [12], in assay [13] and in assay [14]. Also, the outcome in assay [15], in [16], in assay [18] and in [19] was inactive. Moreover, the AC50 in assay [11] is 282 µM (active); in assay [20], 242 µM (active); in [17], 234 µM (active).
